Bioassay records (PubChem BioAssay)
CHOP inh = blocks CHOP induction under ER stress | inhibition, % at 10 µM | AID 2732 | 3.8% of 220,000 active | CHO-K1 CHOP-promoter luciferase, tunicamycin-induced, 15-18 h;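 active = compounds that reduced the stress-induced luciferase reporter signal by more than about 70% of percent inhibition, limit read from the data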;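 also: 0% = tunicamycin plus vehicle and 100% = wells without tunicamycin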
Hsp70 act = transcriptional activators of Hsp70; HeLa Hsp70 promoter luciferase reporter, luminescence; scaled: vehicle 0, proteasome-inhibitor control 100%; activation, % at 10 µM; 0.04% of 200,000 active; AID 1203;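 active = activation above the mean across all tested compounds plus 3 SD, cutoff set per campaign, cut at about 5.5% in these data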;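 also: 100% = MG132 at 30 µM as the positive control and 0% = DMSO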
S1P4 antag = human S1P4 receptor antagonism | S1P4-expressing cells, antagonist mode, reporter read-out | inhibition, % at 4.98 µM | 0.26% of 220,000 active; in the data active = inhibition above about 29%;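 also: 0% = wells stimulated with agonist and 100% = vehicle wells without agonist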
Target sequence (O95977 whole entry, looked up): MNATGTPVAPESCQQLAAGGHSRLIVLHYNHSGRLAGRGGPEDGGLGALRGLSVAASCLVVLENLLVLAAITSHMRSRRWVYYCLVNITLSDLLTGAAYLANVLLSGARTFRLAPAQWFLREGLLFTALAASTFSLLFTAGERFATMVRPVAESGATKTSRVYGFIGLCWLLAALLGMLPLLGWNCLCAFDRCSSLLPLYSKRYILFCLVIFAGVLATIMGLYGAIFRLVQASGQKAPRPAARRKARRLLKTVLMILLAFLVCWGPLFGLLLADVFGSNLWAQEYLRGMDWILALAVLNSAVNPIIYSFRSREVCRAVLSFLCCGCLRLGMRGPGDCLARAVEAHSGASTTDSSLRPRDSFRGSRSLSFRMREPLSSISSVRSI
S1P4 ag = agonists of human S1P4 receptor; O95977; S1P4-expressing cell line, agonist reporter assay; activation, % at 4.98 µM; 0.35% of 220,000 active; in the data active = activation above about 11%;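 also: 0% = DMSO vehicle and 100% = reference agonist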
CHOP confirm = confirmation of CHOP induction inhibitors; AID 504437; CHO-CHOP promoter luciferase reporter, tunicamycin-induced, luminescence; shares compounds with CHOP inh; 45% of 2,100 active; inhibition, % at 10 µM;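 active = mean of three repeat readings of reporter signal inhibition above a set limit, cut at about 70% in these data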;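 also: 0% = tunicamycin plus vehicle and 100% = wells lacking tunicamycin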
Starred values were filed as active, the others as inactive. Sampled rows, rich in hits. Any-hit rate of the full collection: about 4.2%.

How did CCOc1ccc(-n2c(N)c(C(=O)NCc3ccco3)sc2=S)cc1 do in these assays?
CHOP inh: 13; Hsp70 act: 0; S1P4 antag: -10; S1P4 ag: 1

Results for CCC(=O)Oc1ccc(C(CC)C(CC)c2ccc(OC(=O)CC)cc2)cc1 (stereo unspecified) ?
CHOP inh: 38; Hsp70 act: 0; S1P4 antag: 3; S1P4 ag: -1

What do the screens show for `Cc1ccc(NC(=O)Nc2cc(Cl)ccc2C2COC(=O)C2=N)cc1` (stereo unspecified)?
CHOP inh: 101*; Hsp70 act: 0; S1P4 antag: -9; S1P4 ag: 0; CHOP confirm: 62

How did Cc1oc(C(=O)O)cc1COc1ccccc1Cl do in these assays?
CHOP inh: -11; Hsp70 act: -1; S1P4 antag: -4; S1P4 ag: 1

Results for Fc1cccc(-c2nnn3c2nc(Cl)c2ccccc23)c1 ?
CHOP inh: 103*; Hsp70 act: 1; S1P4 antag: 6; S1P4 ag: 2; CHOP confirm: 127*

What do the screens show for `O=C(Nc1nc(-c2cccs2)cs1)c1ccc(Cl)s1`?
CHOP inh: 1; Hsp70 act: 0; S1P4 antag: 1; S1P4 ag: 0

How did Cc1cccc(N2CCN(C(=O)NCc3ccc(Cl)cc3)CC2)c1 do in these assays?
CHOP inh: 11; Hsp70 act: 0; S1P4 antag: -10; S1P4 ag: 3

How did Cc1ccc(NC(=O)c2cc(NC(=O)c3ccco3)ccc2N2CCCCC2)cc1 do in these assays?
CHOP inh: 100*; Hsp70 act: 1; S1P4 antag: -19; S1P4 ag: 1; CHOP confirm: 88*

Results for O=C(c1ccc(Cl)cc1)N1CCC(O)(CSc2ccc(Cl)cc2Cl)CC1 ?
CHOP inh: 109*; Hsp70 act: 0; S1P4 antag: -21; S1P4 ag: 1; CHOP confirm: 87*

Results for O=C1NC(=Nc2ccc(O)cc2)S/C1=C/c1ccco1 ?
CHOP inh: 11; Hsp70 act: 0; S1P4 antag: -12; S1P4 ag: 0

How did COc1ccccc1N=C1SC(C(=O)Nc2cccc(Cl)c2Cl)C(N)=C1C(N)=O (stereo unspecified) do in these assays?
CHOP inh: -12; S1P4 antag: 10; S1P4 ag: 1

How did COCCCNC(=S)N1CCN(C)CC1 do in these assays?
CHOP inh: 15; S1P4 antag: -7; S1P4 ag: 2

What do the screens show for `O=C1NN=C(c2ccccc2)CC1c1ccc(Cl)cc1Cl` (stereo unspecified)?
CHOP inh: 63; Hsp70 act: 0; S1P4 antag: -13; S1P4 ag: 2

What do the screens show for `Oc1cccc(-c2nc3c4c(ncn3n2)-c2ccccc2CC42CCCC2)c1`?
CHOP inh: 100*; Hsp70 act: 0; S1P4 antag: -5; S1P4 ag: 2; CHOP confirm: 83*

How did O=C(NCc1ccco1)c1ccc(S(=O)(=O)N2CCOCC2)cc1 do in these assays?
CHOP inh: 3; Hsp70 act: 0; S1P4 antag: 4; S1P4 ag: -1

How did CC(=O)c1ccc(NC2=C(N3CCOCC3)C(=O)c3ccccc3C2=O)cc1 do in these assays?
CHOP inh: 21; Hsp70 act: 0; S1P4 antag: -4; S1P4 ag: -1

Results for O=C1Nc2ccc(Br)cc2/C1=C/C(=O)c1ccc2c(c1)OCO2 ?
CHOP inh: 107*; S1P4 antag: 17; S1P4 ag: 0; CHOP confirm: -37

Results for CCOC(=O)C(C)Oc1cccc2c(=O)n(CC(=O)Nc3ccc(OCC)cc3)ccc12 (stereo unspecified) ?
CHOP inh: 106*; Hsp70 act: 0; S1P4 antag: -5; S1P4 ag: -2; CHOP confirm: 61

How did CSCC[C@H](NC(=O)c1cc([N+](=O)[O-])ccc1Cl)c1nc2ccccc2[nH]1 do in these assays?
CHOP inh: 16; Hsp70 act: -1; S1P4 antag: -25; S1P4 ag: 6

How did CCN(CC)c1ccc(NC2=C(Cl)C(=O)c3ccccc3C2=O)cc1 do in these assays?
CHOP inh: 107*; Hsp70 act: 0; S1P4 antag: -6; S1P4 ag: 4; CHOP confirm: -11

How did Cc1ccc(NC(=O)CO/N=C(\N)c2nonc2N)cc1 do in these assays?
CHOP inh: 13; Hsp70 act: 0; S1P4 antag: 3; S1P4 ag: -3

What do the screens show for `Cc1cc(=O)oc2cc(OCC(=O)NCCCN3CCOCC3)ccc12`?
CHOP inh: 100*; Hsp70 act: 0; S1P4 antag: 2; S1P4 ag: 3; CHOP confirm: 1

What do the screens show for `COc1ccc(OCc2cccc(C(=O)O)c2)cc1`?
CHOP inh: 105*; CHOP confirm: 126*

Results for CN(C)c1ncc(C2=C(Cl)C(=O)C(N3CCCC3)=C(Cl)C2=O)s1 ?
CHOP inh: 108*; Hsp70 act: 0; S1P4 antag: -5; S1P4 ag: 0; CHOP confirm: 64

Results for O=C(COc1ccccc1)N(Cc1ccco1)c1ccc(O)cc1 ?
CHOP inh: 26; Hsp70 act: 0; S1P4 antag: -8; S1P4 ag: 1

How did CC(=O)O/N=C1\C(=O)N(Cc2ccc(C)cc2)c2ccccc21 do in these assays?
CHOP inh: 53; Hsp70 act: 0; S1P4 antag: -9; S1P4 ag: 0

How did CC(C)C[C@H](NC(=O)c1[nH]cnc1C(=O)N[C@@H](C)c1ccccc1)C(=O)OC(C)(C)C do in these assays?
CHOP inh: 13; Hsp70 act: 0; S1P4 antag: -5; S1P4 ag: -1

How did Cc1ccc(Cn2nc3c(cc2=O)CCc2ccccc2-3)cc1 do in these assays?
CHOP inh: 32; Hsp70 act: 0; S1P4 antag: -11; S1P4 ag: 0

Results for O=C(CSc1ccc(Cl)cc1)Nc1cccc(-c2nc3ccccc3[nH]2)c1 ?
CHOP inh: 99*; Hsp70 act: 0; S1P4 antag: -14; S1P4 ag: 4; CHOP confirm: -55

Results for Nc1nonc1C(=O)NCCN=Cc1cc(Cc2ccccc2)cc(Br)c1O ?
CHOP inh: 104*; Hsp70 act: 1; S1P4 antag: -7; S1P4 ag: 0; CHOP confirm: 12

Results for O=C(Cn1nc(-c2ccc(Cl)cc2)ccc1=O)NCCN1CCOCC1 ?
CHOP inh: 31; Hsp70 act: 0; S1P4 antag: -7; S1P4 ag: 2

How did O=C(CSCC(=O)Nc1ccc2ccccc2c1)NCc1ccccc1 do in these assays?
CHOP inh: -15; Hsp70 act: 0; S1P4 antag: -2; S1P4 ag: 1

What do the screens show for `Cc1ccc(CCNC(=O)CN2C(=O)COc3ccccc32)cc1`?
CHOP inh: 43; Hsp70 act: 0; S1P4 antag: -2; S1P4 ag: -1

What do the screens show for `Cc1cccc(Oc2cc(NC(=O)Cn3cnc([N+](=O)[O-])n3)cc([N+](=O)[O-])c2)c1`?
CHOP inh: 103*; Hsp70 act: 0; S1P4 antag: -11; S1P4 ag: 0; CHOP confirm: 34

Results for CC1=C(CO)C(=O)OC([C@@H](C)C2CC[C@H]3C4C[C@H]5O[C@]56[C@@H](O)C=CC(=O)[C@]6(C)C4CC[C@]23C)C1 (stereo partly specified) ?
CHOP inh: 107*; CHOP confirm: 106*
